Rab9 promoter act: qHTS Assay for Rab9 Promoter Activators; actives 2.8% (n = 320,000); Huh7 Rab9 promoter-luciferase reporter, luminescence, 24 h; Potency, µM (titrated, usually from 9.22 µM), inactives show at the highest dose activation, negative = inhibition, hits mostly activators; AID 485297, 2010; also: % of control where 0% means no effect; nearly all actives have a fitted effect of over 60% in size
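Rab9 promoter-driven luciferase in stably transfected Huh7 cells; 1500 cells/well rested 2 h, exposed to compound in DMSO for 24 h at 37 °C, 5% CO2. Luminescence read 10 min after adding luciferase reagent at ambient temperature.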
FLuc modulator: qHTS profiling assay for firefly luciferase inhibitor/activator using purifed enzyme and Km concentrations of substrates (counterscreen for miR-21 project); actives 6.9% (n = 360,000); purified FLuc, Km substrates, luminescence inhibition; Potency, µM (doses to about 57.5 µM), for inactives: at the top dose activity change, negative = inhibition, usual class: inhibitors; Luciferin 4-monooxygenase (Photinus pyralis), P08659;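 also: plate controls were vehicle for no effect and reference inhibitor for full effect; nearly all actives have a fitted effect of over 55% in size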
Target sequence (P08659 whole entry, looked up): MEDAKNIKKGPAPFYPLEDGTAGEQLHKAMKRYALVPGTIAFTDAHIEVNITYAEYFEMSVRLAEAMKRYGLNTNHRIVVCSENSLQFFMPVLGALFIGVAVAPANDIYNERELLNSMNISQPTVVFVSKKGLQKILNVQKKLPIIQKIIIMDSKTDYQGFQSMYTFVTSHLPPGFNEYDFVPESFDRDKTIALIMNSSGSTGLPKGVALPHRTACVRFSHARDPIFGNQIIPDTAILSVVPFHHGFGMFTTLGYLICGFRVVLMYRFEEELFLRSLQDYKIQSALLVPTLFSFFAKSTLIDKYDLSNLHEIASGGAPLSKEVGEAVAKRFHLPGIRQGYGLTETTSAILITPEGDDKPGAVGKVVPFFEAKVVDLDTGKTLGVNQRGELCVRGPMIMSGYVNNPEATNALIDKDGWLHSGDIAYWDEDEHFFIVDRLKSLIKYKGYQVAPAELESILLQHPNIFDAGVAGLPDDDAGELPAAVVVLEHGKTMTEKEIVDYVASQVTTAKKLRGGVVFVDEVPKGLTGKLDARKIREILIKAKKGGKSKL
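Purified P. pyralis luciferase, 10 nM final, with Km-level 10 uM D-luciferin and 10 uM ATP in 50 mM Tris acetate pH 7.5, 10 mM Mg acetate, 0.01% Tween-20, 0.05% BSA; 6-point qHTS titration about 60 µM downward; luminescence read.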
ELG1 genotoxic: qHTS screen for small molecules that induce genotoxicity in human embryonic kidney (HEK293T) cells expressing luciferase-tagged ELG1; HEK293T ELG1-luciferase reporter, luminescence, 16 h; Potency, µM (series often up to 46 µM), without a hit: top-dose activity change, positive = activation, hits mostly activators; actives 1.3% (n = 330,000); AID 504466, 2011; also: % of control where 0% means no effect; nearly all actives have a fitted effect of over 60% in size
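Genotoxicity was scored as increased ELG1-luciferase reporter signal, measured by ONE-Glo luminescence (30 min, room temperature). Compound or vehicle exposure of the HEK293T reporter cells lasted 16 hr at 37°C.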
NPC1 promoter act: qHTS Assay for NPC1 Promoter Activators; Huh7 NPC1 promoter luciferase reporter, 24 h; Potency, µM (highest dose often 9.22 µM), for inactives: top-dose activation, usual class: activators; actives 2.4% (n = 320,000); AID 485313, 2010; also: % of control where 0% means no effect; nearly all actives have a fitted effect of over 60% in size
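Quantitative HTS used a cell-based reporter: Huh7 cells stably bearing the NPC1 promoter upstream of luciferase were treated with compounds for 24 h, and promoter activation was read as luminescence.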
SMN2 splice up: qHTS Assay for Enhancers of SMN2 Splice Variant Expression. HEK293 SMN2-luciferase splicing reporter, luminescence, 30-36 h. Potency, µM (series often up to 46.1 µM), inactives show at the top dose activity change, positive = activation, usual class: activators. actives 2.8% (n = 210,000). AID 1458, 2008; also: % of control where 0% means no effect; nearly all actives have a fitted effect of over 55% in size
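HEK293 cells carry an SMN2 minigene-luciferase reporter in which exon 7 inclusion puts luciferase in frame. Cells were seeded at 2000 cells/well, attached for 10-12 hours, then exposed to compounds for 30-36 hours at 37C before ONE-Glo luminescence.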
ELG1 repair inh: qHTS screen for small molecules that inhibit ELG1-dependent DNA repair in human embryonic kidney (HEK293T) cells expressing luciferase-tagged ELG1; HEK293T ELG1-luciferase reporter, luminescence, 16 h; DNA damage induced by 5-fluorouridine; Potency, µM (top dose mostly 46.1 µM), inactives show at the highest dose activity change, negative = inhibition, actives largely listed as inhibitors; actives 2.3% (n = 330,000); also: % is scaled to controls: 0 for no effect and ±100 for the full control effect; nearly all actives have a fitted effect of over 55% in size
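Luminescence from the luciferase reporter, measured 30 min after ONE-Glo reagent at room temperature, was the read-out. Beforehand, 2,000 cells per well were exposed for 16 hr at 37 °C to 5-fluorouridine together with compound or vehicle.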
* = called active by the depositor; ? = inconclusive; · = no result given; [ ] = dose if it differs, or a comment. In the library only some 9.3% were active in any assay of this set; here they are far more common. Calls follow the shape of the dose curve; as a rule, active = well fitted curve in the direction sought with a large enough effect; inconclusive = small, poorly fitted or top-dose-only effect, or another doubt; inactive = no such curve, though single readings can be large; an effect the other way counts as inactive or inconclusive. Potency is read from the fitted curve at half-maximal effect.

SMILES	Rab9 promoter act	FLuc modulator	ELG1 genotoxic	NPC1 promoter act	SMN2 splice up	ELG1 repair inh
O=C(OCC(=O)c1ccccc1Br)c1ccncc1	-3%	11µM*	-7%	0%	4%	-8%
COc1ccccc1N(C)S(=O)(=O)c1ccc(Cl)c(C(=O)NNC(=O)c2ccccc2O)c1	-2%	17µM*	-7%	11%	·	26%
COc1ccc(C(=O)N/N=C/c2ccc(OC(=O)c3cccs3)cc2)cc1	-4%	0%	10%	5%	19%	?
COc1cc(/C=C/c2[nH]c(=O)[nH]c(=O)c2[N+](=O)[O-])cc(OC)c1O	-3%	?	-1%	-7%	·	-2%
O=C(Nc1ccncc1)c1ccc2c(c1)S(=O)(=O)c1ccccc1C2=O	-20%	2%	-11%	-14%	-35%	9.2µM*
COc1ccccc1C(=O)NCCCNc1ccc([N+](=O)[O-])cc1	-7%	-3%	-4%	1%	-5%	-18%
Cc1nc2cc(Nc3nnc(-c4ccccc4)c4ccccc34)ccc2n1C	?	0.67µM*	?	3.5µM*	·	?
c1ccc2nc(-c3nccs3)ccc2c1	?	13µM*	?	24%	17%	?
O=C(c1cc2cccc([N+](=O)[O-])c2oc1=O)N1CCOCC1	0%	2%	0%	-1%	·	7%
CCOc1ccc(C(=O)Nc2nc3ccccc3[nH]2)cc1OCC	21%	?	-7%	9%	-39%	?
Cc1ccccc1C(=O)N1CCc2c([nH]c3ccccc23)C1C(F)(F)F (stereo unspecified)	-1%	0%	-2%	-3%	·	13µM*
COc1ccc(CN(C)C(=O)c2ccc(COc3ccccc3)cc2)c(OC)c1	-4%	3%	-19%	-7%	·	?
CCOc1ccc(NC(=O)Cc2ccccc2)cc1	2.8µM*	21µM*	?	3.5µM*	8.9µM*	?
C[C@@H](O)[C@H]1C(=O)N2C(C(=O)O)=C(SCCN=CN)C[C@H]12	-5%[46.1 µM]	·	·	-3%[46.1 µM]	·	·
Cn1cc(Br)c(C(=O)NNC(=O)c2ccc(Cl)cc2)n1	29%	19µM*	?	22%	?	?
c1csc(C2=Nn3c(nnc3-c3ccncc3)SC2)c1	9%	-13%	-8%	24%	-2%	1.1µM*
O=C(c1cc[n+]([O-])cc1)N1CCc2c([nH]c3ccccc23)C1c1ccccc1Cl (stereo unspecified)	-5%	-2%	-3%	-2%	·	-13%
O=C(N/N=C\c1cccc(OC(=O)c2ccco2)c1)c1ccc2c(c1)OCO2	25%	1.7µM*	15µM*	24%	?	?
CN(C(=O)CSc1ncnc2ccccc12)C1CCCCC1	3.5µM*	15µM*	?	?	·	?
Cc1ccc(Nc2c(-c3ccc(N4CCOCC4)cc3)nc3cnccn23)cc1	16%	5.4µM*	?	17%	·	?
COC(=O)c1ccc(/C=N/Nc2nc(-c3ccccc3)cs2)cc1	20%	-2%	6%	12%	·	7%
CCCCOc1ccc(C(=O)Nc2ccc(OCC(=O)N3CCOCC3)cc2)cc1	22%	1.1µM*	9%	?	·	?
Cc1ccccc1CNC(=O)c1ccc(Cn2c(SCc3ccccc3)nc3cccnc32)cc1	·	2.7µM*	·	·	·	·
CCOC(=O)c1c(C)[nH]c(CCC(=O)NCc2cc(Br)ccc2OC)c1C	·	-8%	·	·	·	·
CC(Cc1ccccc1)NC(=O)c1cc2ccccc2o1 (stereo unspecified)	2.5µM*	?	?	3.2µM*	·	?
SMILES	Rab9 promoter act	FLuc modulator	ELG1 genotoxic	NPC1 promoter act	SMN2 splice up	ELG1 repair inh
COc1cc(OC)c(C2CC(=O)N3CN(c4ccc(C)cc4)CSC3=C2C#N)cc1OC (stereo unspecified)	25%	15µM*	3%	?	7%	8%
COc1ccc(NC(=O)CN2CCN(C3c4ccccc4-c4ccccc43)CC2)cc1	-1%	-3%	-6%	3%	0%	6.5µM*
COc1ccc(Cl)cc1NC(=O)Cn1c(C)csc1=O	0%	·	1%	-4%	·	6%
O=c1c2cc([N+](=O)[O-])cc([N+](=O)[O-])c2[nH]n1-c1ccccc1	1%	11µM*	-6%	-5%	·	-3%
COc1ccc(NC(=O)c2nnn(CC(=O)Nc3ccccc3OC)c2N)c(OC)c1	25%	?	?	2%	·	?
Cc1ccc(Cl)cc1N1CCN(C(=O)c2ccc(CS(=O)Cc3ccc(Cl)cc3)o2)CC1 (stereo unspecified)	-7%	-1%	-5%	-5%	·	0%
COCCn1c(C)cc(C(=O)COC(=O)c2n[nH]c3ccccc23)c1C	0.22µM*	0.43µM*	0.23µM*	0.4µM*	-32%	?
O=C(O)c1ccc(/C=N/NC(=O)c2cc3ccccc3cc2O)cc1	·	·	0%	·	·	-10%
Cn1c(=O)c2c(nc(Sc3ncccn3)n2Cc2ccccc2Cl)n(C)c1=O	2%	-1%	-3%	1%	-5%	?
CCc1cccc(C)c1NC(=O)CN1C(=O)NC(C)(CCC(C)C)C1=O (stereo unspecified)	·	·	5%	·	·	-6%
CCOc1ccc(CCNC(=O)c2c(C)oc3ncn(CC(C)C)c(=O)c23)cc1OCC	·	-2%	·	·	·	·
CCNC(=S)NNC(=O)c1cc(C)nc2ccccc12	-8%	-14%	-1%	-3%	16%	13%
CCOc1ccc(NC(=O)CSc2nnc(Cc3csc(C)n3)o2)cc1	0%	2%	-1%	-9%	·	-5%
O=C(C[C@H]1C/C=C\CC[C@H](Cc2ccc(F)cc2)C(=O)O[C@H](c2ccccc2)CNC1=O)N[C@H](CO)Cc1ccccc1	·	·	-6%	·	·	10µM*
c1ccc(SCc2nc(-c3ccncc3)no2)cc1	?	17µM*	15µM*	4µM*	11µM*	?

High-throughput results deposited in PubChem BioAssay by National Center for Advancing Translational Sciences (NCATS).
